Source: PubChem
The list is not random: actives were taken first. Their share in the collection is about 2.8%.
PAFAH2 FP inh = PAFAH2 (human) inhibition | 0.99% of 340,000 active | recombinant PAFAH2, FP-rhodamine activity probe, fluorescence polarization | inhibition, % at 3.39 µM | Q99487;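 active = inhibition above the mean over all tested compounds plus 3 SD, cut at about 30% in these data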;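 also: inhibitors block probe labeling of enzyme so polarization drops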
PAFAH1B3 FP inh = PAFAH1B3 (human) inhibition. Q15102. recombinant PAFAH1B3, FP-rhodamine probe, fluorescence polarization. inhibition, % at 3.39 µM. 0.28% of 340,000 active. AID 492972;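 active = inhibition above the screen-wide average of all tested compounds plus 3 SD, cut at about 25% in these data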
Fam108B counter = blocks mouse Fam108B hydrolase in RBBP9 counter-screen; 0.33% of 300,000 active; inhibition, % at 9.51 µM; recombinant Fam108B, FP-Rh probe fluorescence polarization;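 active = inhibition above the screen mean inhibition plus 3 SD, computed separately per campaign, cut at about 18% in these data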;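 also: inhibitors lower polarization as less probe binds the enzyme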
PME-1 inh = PME-1 (human) inhibition; 0.53% of 320,000 active; AID 2130; inhibition, % at 5.9 µM; recombinant PME-1, FP-Rh probe fluorescence polarization;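 active = inhibition above the campaign mean of all compounds plus 3 SD, cut at about 26% in these data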;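 also: competitive labeling of PME-1 active site by serine hydrolase directed probe; inhibitors block probe labeling so polarization falls and inhibition rises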
PAFAH1B2 inh = PAFAH1B2 (human) inhibition; P68402; recombinant PAFAH1B2, FP-rhodamine activity probe, fluorescence polarization; inhibition, % at 3.39 µM; 1.2% of 340,000 active; AID 492953;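 active = inhibition above the mean of all tested compounds plus 3 SD, cut at about 24% in these data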
Target sequence (P68402 whole entry, looked up): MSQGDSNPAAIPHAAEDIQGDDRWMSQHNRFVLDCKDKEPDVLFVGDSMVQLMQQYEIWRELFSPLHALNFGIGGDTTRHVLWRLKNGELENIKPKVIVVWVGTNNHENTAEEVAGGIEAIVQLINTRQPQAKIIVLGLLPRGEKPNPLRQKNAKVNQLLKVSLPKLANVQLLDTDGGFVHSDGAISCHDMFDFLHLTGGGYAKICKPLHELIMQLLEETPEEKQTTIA
pPAFAH FP inh = pPAFAH (human) enzyme inhibition; recombinant pPAFAH, FP-rhodamine probe fluorescence polarization; inhibition, % at 3.39 µM; 1.5% of 330,000 active; AID 463082;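 active = inhibition above the mean inhibition across the screen plus 3 SD, cut at about 25% in these data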;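 also: inhibitors block binding of the rhodamine activity-based probe so polarization drops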
Target sequence (Q13093 whole entry, looked up): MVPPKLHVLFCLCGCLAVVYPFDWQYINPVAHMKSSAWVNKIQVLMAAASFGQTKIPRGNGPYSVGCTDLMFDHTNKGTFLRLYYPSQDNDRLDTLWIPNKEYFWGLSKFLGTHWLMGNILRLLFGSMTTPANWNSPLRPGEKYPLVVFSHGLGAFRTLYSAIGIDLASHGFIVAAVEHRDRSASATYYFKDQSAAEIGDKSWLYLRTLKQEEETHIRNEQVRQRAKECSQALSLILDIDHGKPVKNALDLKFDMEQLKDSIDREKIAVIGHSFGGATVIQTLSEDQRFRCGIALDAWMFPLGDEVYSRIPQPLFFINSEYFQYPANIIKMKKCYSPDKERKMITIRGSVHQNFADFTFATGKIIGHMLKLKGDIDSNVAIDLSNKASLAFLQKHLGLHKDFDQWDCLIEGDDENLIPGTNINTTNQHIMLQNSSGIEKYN
Each line names hits and unclear results; the compound was inactive in the other large screens.

O=C(c1ccc(N2CCCCCC2)c([N+](=O)[O-])c1)N1CCC2(CC1)OCCO2	pPAFAH FP inh 33
O=C1NC(=O)C(CCc2ccncc2)(CCc2ccncc2)C(=O)N1C1CCCCC1	none
C=CCC1(Nc2ccccc2)CC(C)N(C)CC1C (stereo not drawn)	none
Cc1oc(-c2ccccc2Cl)nc1CN1C(=O)CN=C(c2ccccc2)c2ccccc21	none
O=C(O)c1c[nH]c2ccc(S(=O)(=O)N(CCCl)CCCl)cc12	PAFAH1B2 inh 37
CN(C)C1(c2nnnn2CCOC(=O)Nc2ccc(Cl)cc2)CCCCC1	PME-1 inh 37
O=C1CN(O)C(c2ccccc2)=c2cc(Br)ccc2=N1	none
CN1C(=O)NC(=O)/C(=C/c2ccc([N+](=O)[O-])o2)C1=O	none (no result: PAFAH2 FP inh, PAFAH1B3 FP inh, PAFAH1B2 inh)
O=C1NC(=O)C(=Cc2ccc(SC3CCCCC3)o2)C(=O)N1	PAFAH2 FP inh 45, PAFAH1B2 inh 88
O=c1cc(C(F)(F)F)c2cc3c4c(c2o1)CCCN4CCC3	pPAFAH FP inh 26
CN1C(=O)NC(=O)/C(=C/c2ccc([N+](=O)[O-])s2)C1=O	pPAFAH FP inh 25
O=C(Nc1nccs1)c1c(O)c2c(n(Cc3ccco3)c1=O)CCCC2	none
C=CCn1c(O)c(C=NCCCn2ccnc2)c(=O)[nH]c1=O	none
O=C(COC(=O)Cc1ccccc1)NNC(=O)c1ccc([N+](=O)[O-])cc1	pPAFAH FP inh 28 (no result: Fam108B counter)
Cn1c(O)c(C(=Nc2ccccc2)SCc2ccc(Cl)cc2)c(=O)n(C)c1=O	PAFAH1B2 inh 26
C[N+](C)(C)CC(=O)Nc1ccc(Cl)cc1C(=O)c1ccccc1	none
O=C1NC(=S)SC1=Cc1ccc(N(CCCl)CCCl)cc1	PAFAH1B2 inh 28 (no result: Fam108B counter, PME-1 inh, pPAFAH FP inh)
O=S(=O)(c1ccc(O)cc1)c1ccc(O)cc1	none
O=c1[nH]c(=S)n(-c2ccccc2F)c(O)c1C=Nc1ccc(N2CCOCC2)cc1	PAFAH2 FP inh 33, pPAFAH FP inh 29
CSc1cccc(NP2(=O)OCC(C)([N+](=O)[O-])CO2)c1 (stereo not drawn)	none (no result: Fam108B counter, PME-1 inh, pPAFAH FP inh)
CN(C)C1(c2nnnn2-c2ccc(Cl)cc2)CCCCC1	none
CN1CCc2cc3c(c4c2C1Cc1ccccc1-4)OCO3 (stereo not drawn)	pPAFAH FP inh 29
C=CCN1C(=O)NC(=O)C(Cc2ccc(OC)c(OC)c2)C1=O (stereo not drawn)	none
O=C(O)CCn1cc(C=C2C(=O)NC(=S)NC2=O)c(-c2cccc(Cl)c2)n1	none
CN1CCc2cc(O)cc3c2[C@H]1Cc1ccc(O)c(O)c1-3	none
CCN1CCC(N(C)C2CCCCC2)CC1	none
CCC/C=N/O	none (no result: Fam108B counter)
CCN(CC)c1ccc(N=Cc2c(O)n(-c3ccc(OC)cc3)c(=O)[nH]c2=O)cc1	pPAFAH FP inh 25
O=C(N/N=C/c1c(O)n(C2CCCCC2)c(=S)[nH]c1=O)c1ccccc1	none
CN1/C(=C\C=C2C(=O)NC(=S)NC2=O)C(C)(C)c2ccccc21	PAFAH2 FP inh 38, PAFAH1B2 inh 68 (no result: Fam108B counter, PME-1 inh, pPAFAH FP inh)
COC(=O)C1=C(c2cccc(C#N)c2)C[C@@H]2CC[C@H]1N2C(=O)NCC1CC1	none (no result: Fam108B counter)
O=P(Oc1ccccc1)(Oc1ccccc1)C(Nc1ccccc1)c1ccccc1 (stereo not drawn)	none
NS(=O)(=O)c1ccc(-c2ccc(C=C3C(=O)NC(=O)NC3=O)o2)cc1	none
Clc1ccc(NC2=NCCCS2)cc1Cl	none
CCOC(=O)c1c(N)n(CCN2CCCCC2)c2nc3ccccc3nc12	none
O=c1[nH]c(=S)n(Cc2ccc(F)cc2)c(O)c1/C=N/N1CCCCCC1	PAFAH1B2 inh 33
Cc1ccc(Sc2ccc(C=C3C(=O)N(C)C(=O)N(C)C3=O)o2)cc1	PAFAH1B2 inh 57
Cc1ccc(C(O)P(=O)(Oc2ccccc2)Oc2ccccc2)cc1 (stereo not drawn)	PME-1 inh 38
C[C@@H]1C2C[C@@]34COC(=O)C3=CC=C[C@H]4[C@@]13C[C@H](c1ccoc1)O[C@@H]3O2	none (no result: PAFAH2 FP inh, PAFAH1B3 FP inh, PAFAH1B2 inh)
Cc1c(C(=O)O)cc(-c2ccccc2)n1Cc1ccccc1	PAFAH1B2 inh 28
OC(CCNCCc1c[nH]c2ccccc12)C(F)(F)Cl (stereo not drawn)	none
CC1CCN(C(=O)C(C)Cl)CC1 (stereo not drawn)	none
O=C(N/N=C/c1c(O)n(Cc2ccc(F)cc2)c(=S)[nH]c1=O)c1ccncc1	PAFAH1B2 inh 42
COC(=O)C1=C(c2ccc(F)cc2OCc2ccccc2)C[C@@H]2CC[C@H]1N2C(=O)NCc1cc(C)oc1C(F)(F)F	none (no result: Fam108B counter, PME-1 inh)
CN[C@H]1C[C@H]2O[C@@](C)([C@H]1OC)n1c3ccccc3c3c4c(c5c6ccccc6n2c5c31)C(=O)NC4	Fam108B counter 48, PME-1 inh 52, pPAFAH FP inh 40 (no result: PAFAH2 FP inh, PAFAH1B3 FP inh, PAFAH1B2 inh)
CC(C)(C)c1ccc(S(=O)(=O)N2CC3CC(C2)c2cccc(=O)n2C3)cc1 (stereo not drawn)	PAFAH1B2 inh 26
Cc1cc(C)cc(-n2c(O)c(C=Nc3ccc(N4CCOCC4)cc3)c(=O)[nH]c2=S)c1	none
COc1cc(/C=C/c2nc3ccccc3c(=O)n2-c2cccc(O)c2)ccc1O	PME-1 inh 36
CCC(C)n1c(O)c(C=NCCN2CCOCC2)c(=O)[nH]c1=S (stereo not drawn)	none
C=CCN1C(=O)NC(=O)C(CCc2ccncc2)(CCc2ccncc2)C1=O	none
O=c1c2ccccc2nc(/C=C/c2ccccc2)n1-c1ccc(O)cc1	none
O=c1c2ccccc2nc(/C=C/c2ccc(O)c(O)c2)n1-c1ccccc1	PME-1 inh 27, pPAFAH FP inh 30
C=CCn1c(O)c(C(CC)=Nc2ccc(N(C)C)cc2)c(=O)[nH]c1=O	pPAFAH FP inh 34 (no result: PAFAH2 FP inh, PAFAH1B3 FP inh, PAFAH1B2 inh)
COc1cc(C(CN)CC(=O)O)ccc1O (stereo not drawn)	none
O=P(O)(Oc1ccccc1)OC(c1ccccc1)C(F)(F)C(F)(F)F (stereo not drawn)	PAFAH1B2 inh 77
O=C(O)CCn1cc(C=C2C(=O)NC(=O)NC2=O)c(-c2ccc(Br)cc2)n1	PAFAH1B2 inh 33
CCCCn1c(NC(=O)c2ccc(Br)o2)c(C(=O)OCC)c2nc3ccccc3nc21	PAFAH2 FP inh 41, PAFAH1B3 FP inh 77, Fam108B counter 59, PME-1 inh 34, PAFAH1B2 inh 38
O=c1[nH]c(=S)n(C2CC2)c(O)c1/C=N/Nc1ccccc1	none
O=C1NC(=O)N(CCNc2ncc(C(F)(F)F)cc2Cl)C(=O)C1Cc1ccc(Cl)cc1 (stereo not drawn)	PAFAH1B2 inh 29
COC(=O)C1=C(c2cccc(OCc3ccccc3)c2)C[C@@H]2CC[C@H]1N2C(=O)NCCCc1ccccc1	pPAFAH FP inh 30 (no result: Fam108B counter)
O=C1CN=C(c2ccccc2)c2ccccc2N1Cc1ccc(C(F)(F)F)cc1	PAFAH1B2 inh 59
O=S(=O)(c1ccc(Cl)cc1)c1ccc(Cl)cc1	PAFAH1B2 inh 66 (no result: Fam108B counter)
COC(=O)COc1ccc(/C=C2\C(=O)NC(=S)N(c3ccc(C)cc3)C2=O)cc1OC	none
CN1C(=O)C(=Cc2ccc(-c3cccc(Cl)c3)o2)C(=O)N(C)C1=O	none (no result: PAFAH2 FP inh, PAFAH1B3 FP inh, PAFAH1B2 inh)
CCOC(=O)C(O)(c1ccc(NC(=O)NC)cc1)C(F)(F)F (stereo not drawn)	none (no result: PAFAH2 FP inh, PAFAH1B3 FP inh, PAFAH1B2 inh)
